Values without a mark were called inactive. Results filed as inconclusive are left out. Entries that show only a call come without a potency. Activity calls are given as the source filed them. The call rests on the fitted dose curve; in most records, active means well fitted curve in the direction sought with a large enough effect; inconclusive means small, poorly fitted or top-dose-only effect, or another doubt; inactive means no such curve, though single readings can be large; an effect the other way counts as inactive or inconclusive. *1 amine or outer side, *2 acyl side, *3 side chain or, on linkers, in order; H or OH if unused. Where a SMILES comes first, the peptide text is derived from it. [ ]: non-standard residue; d: D form. X13 = O=C(C(CC(O)CO)O[*:1])[*:2]; NMeV = CN[CH](C(=O)O)C(C)C; NMeA = CN[CH](C)C(=O)O; βAla = NCCC(=O)O
Key:
[1] = Primary fluorescence-based thiol-reactive (MSTI) qHTS assay for identification of artifact compounds. (AID 1845221); settings: MSTI thiol-reactivity probe, 1 h; series mostly up to 53.8 µM; further: nearly all actives have a fitted effect of over 65% in size; further: potency means the concentration at half of the fitted maximal effect;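 on activity change, negative = thiol reactive: thiol-reactive compounds lower the probe fluorescence signal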
How it was run: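 Reactivity toward the thiol probe MSTI (4 uM) is scored by fluorescence at Ex/Em 525/598 nm after 1 h at room temperature. Acetyl-MSTI and MSTI define the activity scale.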

[2] = tested on: Nanoluciferase (engineered Oplophorus gracilirostris luciferase); assay: Primary Nanoluciferase (NLuc) qHTS assay for identification of artifact compounds. (AID 1845222); settings: NLuc-conditioned medium, Nano-Glo luminescence, 5 min; series mostly up to 54.1 µM; further: potency means the concentration at half of the fitted maximal effect;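 on activity, negative = inhibition: NLuc secreted into diluted conditioned medium of S16 cells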
How it was run: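 Concentration-response data were obtained by luminescence after 5 min with Nano-Glo substrate at 1:100. The enzyme was diluted S16 NLuc-expressing cell medium, preincubated with compound for 15 min at RT. Curves were fitted with a 4-parameter Hill model.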

[3] = Primary redox qHTS assay for identification of artifact compounds. (AID 1845223); settings: Amplex Red/HRP redox cycling with DTT, fluorescence; series mostly up to 53.8 µM
How it was run: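 Redox-cycling detection via DTT (250 uM final) oxidation coupled to Amplex Red (25 uM)/HRP (250 mU/mL) in HBSS. 15 min preincubation plus 30 min after DTT, room temperature. Ex/Em 525/598 nm; 4-parameter Hill fit against DMSO and 10 uM DA3003.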

| Structure (SMILES) | Potency [1] | Potency [2] | Potency [3] | activity change, negative = thiol reactive [1] | activity, negative = inhibition [2] | redox activity (% of DA3003) [3] |
| --- | --- | --- | --- | --- | --- | --- |
| CC1(C(=O)O)CCCC2(C)C3CC4C5CC3(CCC12)CC45C (centres undefined) | inactive | inactive | inactive | – | – | – |
| CC1(C)C2CC[C@]3(C)C(C(=O)C=C4[C@H]5C[C@@](C)(C(=O)O)CC[C@]5(C)CC[C@]43C)[C@@]2(C)CC[C@@H]1O (some centres undefined) | inactive | inactive | inactive | – | – | – |
| C=CC(C)(CC/C=C(\C)C(=O)OC[C@H]1O[C@@H](OC(C)(C=C)CC/C=C(\C)C(=O)O[C@H]2[C@H](O)[C@@H](O)[C@H](OC(C)(C=C)CC/C=C(\C)C(=O)O)O[C@@H]2CO)[C@H](O)[C@@H](O)[C@@H]1O)O[C@@H]1O[C@H](CO)[C@@H](O)[C@H](O)[C@H]1O (some centres undefined) | – | – | – | 79.7% [at 11.5 µM] | 3.18% [at 11.6 µM] | 0.215% [at 11.5 µM] |
| CC1(C)CC2C3=CCC4[C@@]5(C)CC[C@H](OC6OCC(O)C(OC7OC(CO)C(O)C(O)C7O)C6O)C(C)(C)C5CC[C@@]4(C)[C@]3(C)C[C@H](O)[C@@]2(CO)[C@H](OC(=O)c2ccccc2)C1 (some centres undefined) | – | – | – | 159% [at 11.5 µM] | -2.24% [at 11.6 µM] | -2.38% [at 11.5 µM] |
| C#CCCCn1cc(-c2cccc3c2N[C@@H](C)CC(=O)N3)cn1 | inactive | inactive | inactive | – | – | – |
| C[C@H]1CCN2C[C@]34C[C@@]5(C(=O)Nc6c5ccc5c6OC=CC(C)(C)O5)C(C)(C)C3C[C@]12C(=O)N4C (some centres undefined) | inactive | inactive | inactive | – | – | – |
| C=C1CC[C@@H]2C(C)(C)CCC[C@@]2(C)[C@@H]1CC/C(=C/C(=O)OC)COC(C)=O | inactive | inactive | inactive | – | – | – |
| CC[C@H]1OC(=O)[C@H](C)C(=O)[C@H](C)[C@@H](OC2O[C@H](C)C[C@H](N(C)C)[C@H]2O)[C@@H](C)C[C@@H](C)C(=O)/C=C/[C@]1(C)O (some centres undefined) | inactive | inactive | inactive | – | – | – |
| O=C(NCCN1CCCC1)c1cc(-c2ccc(CN3CCOCC3)cc2)nc2ccc(F)cc12 | inactive | inactive | inactive | – | – | – |
| Cc1ccccc1-n1nc(-c2c(-c3ccc(F)cc3)nn3c2NC[C@@H](CO)C3)ccc1=O | inactive | inactive | inactive | – | – | – |
| C=CC(C)(O)CC/C=C(\C)C(=O)O[C@@H]1[C@@H](O)[C@H](OC(C)(C=C)CC/C=C(\C)C(=O)O[C@@H]2O[C@H](CO)[C@@H](O)[C@H](O)[C@H]2O)O[C@H](CO)[C@H]1OC(=O)/C(C)=C/CCC(C)(O)C=C (some centres undefined) | – | – | – | 71.6% [at 11.5 µM] | 0.542% [at 11.6 µM] | -5.92% [at 11.5 µM] |
| C=C1CC[C@@H]2[C@@](C)(CO[C@@H]3O[C@H](CO)[C@@H](O)[C@H](O)[C@H]3O)[C@H](O)CC[C@@]2(C)[C@@H]1CC/C(C)=C/CO[C@@H]1O[C@H](CO)[C@@H](O)[C@H](O)[C@H]1O | inactive | inactive | inactive | – | – | – |
| Cc1ccc(C)c(S(=O)(=O)n2cnc3ccccc32)c1 | inactive | inactive | inactive | – | – | – |
| OC[C@@]1(O)CO[C@H](OC[C@H]2O[C@@H](OC(CCCCc3ccc(O)cc3)CCc3ccc(O)cc3)[C@H](O)[C@@H](O)[C@@H]2O)[C@@H]1O (some centres undefined) | inactive | inactive | inactive | – | – | – |
| COc1ccccc1N1CCN(CCCCNC(=O)c2ccc(-c3cscn3)cc2)CC1 | inactive | inactive | inactive | – | – | – |
| CNC(=O)c1ccc2c(c1)CCO[C@H]2CCN1CCN(c2ccc(C(N)=O)cc2)CC1 | inactive | inactive | inactive | – | – | – |
| C[C@@H]1O[C@@H](OC2C(CO)OC(OCC3OC(OC(=O)[C@]45CCC(C)(C)CC4C4=CCC6[C@@]7(C)CC[C@@H](O)[C@](C)(C(=O)O)C7CC[C@@]6(C)[C@]4(C)CC5)C(O)C(O)C3O)C(O)C2O)[C@H](O)[C@H](O)[C@H]1O (some centres undefined) | – | – | – | 268% [at 11.5 µM] | 3.23% [at 11.6 µM] | 10.6% [at 11.5 µM] |
| CC(C)(O)C1CCC2(C)CCCC(C)(O)C2C1 (centres undefined) | inactive | inactive | inactive | – | – | – |
| CC1(C)CC[C@]2(C(=O)O)[C@H](O)C[C@]3(C)C(=CCC4[C@@]5(C)CC[C@H](O[C@@H]6OC[C@@H](O)[C@H](O)[C@H]6O)[C@@](C)(C(=O)O)C5CC[C@]43C)[C@@H]2C1 (some centres undefined) | inactive | inactive | inactive | – | – | – |
| C=C1CCC2C(C)(C(=O)O)CCCC2(C)C1CC/C(C)=C\CO (centres undefined) | inactive | inactive | inactive | – | – | – |
| C/C=C/C1OC2=C(C(=O)OC2(C)O)C(O)C1O (centres undefined) | inactive | inactive | inactive | – | – | – |
| COc1ccc(Oc2c(Cl)cnn(C3c4ccccc4-c4ccccc43)c2=O)cc1 | inactive | inactive | inactive | – | – | – |
| O=C(/C=C/c1ccc(O)c(O)c1)O[C@@H]1[C@@H](O)[C@H](OC2CCCCC2O)O[C@H](CO)[C@H]1O (some centres undefined) | 2.92 µM (active) | inactive | inactive | – | – | – |
| CC(C)(O)/C=C/C(=O)[C@](C)(O)[C@H]1[C@H](O)C[C@@]2(C)[C@@H]3CC=C4[C@@H](C=C(O[C@@H]5O[C@H](CO)[C@@H](O)[C@H](O)[C@H]5O)C(=O)C4(C)C)[C@]3(C)C(=O)C[C@]12C | inactive | inactive | inactive | – | – | – |

| Structure (SMILES) | Potency [1] | Potency [2] | Potency [3] | activity change, negative = thiol reactive [1] | activity, negative = inhibition [2] | redox activity (% of DA3003) [3] |
| --- | --- | --- | --- | --- | --- | --- |
| O=C(O)CCc1c(C(=O)O)[nH]c2cc(Cl)cc(Cl)c12 | inactive | inactive | inactive | – | – | – |
| C[C@H]1CC[C@@]2(OC1)O[C@H]1CC3C4CC[C@H]5C[C@@H](O)CC[C@]5(C)C4CC(=O)[C@]3(C)[C@H]1[C@@H]2C (some centres undefined) | inactive | inactive | inactive | – | – | – |
| CC1(C)CC=C(c2cnc3ccccc3c2)c2cc(C(=O)Nc3ccc(C(=O)O)cc3)ccc21 | inactive | inactive | inactive | – | – | – |
| C=C(C(=O)O)[C@@H]1CC[C@@]2(C)CC[C@@H](O)C(=C)C2C1 (some centres undefined) | 23.8 µM (active) | inactive | inactive | – | – | – |
| CCOC(=O)CSc1nc2c(sc3ccccc32)c(=O)n1CCCN1CCCC1 | inactive | inactive | inactive | – | – | – |
| COC(=O)C(CC1(OC(=O)C(C)C)c2ccccc2N2C(=O)C(C)(C)N(O)C21)n1cnc2ccccc2c1=O (centres undefined) | inactive | inactive | inactive | – | – | – |
| COC(=O)C1=CO[C@@H](O[C@@H]2O[C@H](CO)[C@@H](O)[C@H](O)[C@H]2O)C2C1CC(O)C2C (some centres undefined) | inactive | inactive | inactive | – | – | – |
| C=CCC1=C[C@]2(OC)[C@H](C)[C@@H](c3ccc(OC)c(OC)c3)O[C@]2(OC)CC1=O | inactive | inactive | inactive | – | – | – |
| C=C1CCc2occ(C)c2[C@H]2[C@H]1[C@@]13O[C@@]1(C[C@@H](C)[C@H]3OC(C)=O)[C@H]1O[C@@]21C | inactive | inactive | inactive | – | – | – |
| CC1(C)O[C@H]2CC(=O)OC[C@@]23C1=C(O)C(=O)[C@]1(C)C3CC[C@@]2(C)[C@H](c3ccoc3)OC(=O)[C@H]3O[C@]321 (some centres undefined) | inactive | inactive | inactive | – | – | – |
| COC(=O)C1=COC(O[C@@H]2O[C@H](COC(=O)/C=C/c3ccc(O)cc3)[C@@H](O)[C@H](O)[C@H]2O)C2C(CO)=CCC12 (some centres undefined) | inactive | inactive | inactive | – | – | – |
| FC(F)(F)Oc1ccc(-c2ccc3nnc(C(F)(F)F)n3c2)cc1 | inactive | inactive | inactive | – | – | – |
| O=C(O)CC1CCC(c2ccc(NC(=O)c3nnc(Nc4ccc(F)c(F)c4)o3)cc2)CC1 (centres undefined) | inactive | inactive | inactive | – | – | – |
| C=C1C2(C)CC3C4(C)C=CC(=O)OC(C)(C)C4CCC3(C)C1(C(=O)OC)C(=O)C(C)(O)C2=O (centres undefined) | inactive | inactive | inactive | – | – | – |
| COC(=O)CCC1(C)C(C(C)(C)O)C(O)CC2(C)Oc3c(C)c4c(c(OC)c3CC21)C(=O)OC4 (centres undefined) | inactive | inactive | inactive | – | – | – |
| CCC(C)C1NC(=O)C2CCCN2C(=O)C(CC(O)CO)OC(=O)CCNC(=O)C(C)N(C)C(=O)C(C(C)C)N(C)C1=O (centres undefined) (cyclo([X13]PI[NMeV][NMeA][βAla]); configuration not given here) | inactive | inactive | inactive | – | – | – |
| CCCN(CCN1CCN(c2ccccc2OC)CC1)C1CCc2ncsc2C1 (centres undefined) | inactive | inactive | inactive | – | – | – |
| COc1cccc(C)c1C(=O)O[C@@H]1C[C@H](O[C@H]2[C@H](O)C[C@H](O[C@@H]3CCC[C@H]4[C@H]3C=C[C@@H]3CCCC/C=C/[C@H]5C=C(C(=O)O)[C@@H](C)C[C@@]56OC(=O)C(=C6O)OC(=O)[C@@]34C)O[C@@H]2C)O[C@H](C)[C@H]1O | – | – | – | 170% [at 11.5 µM] | 4.95% [at 11.6 µM] | -8.49% [at 11.5 µM] |
| Cc1oc2nc3c(c(NC(=O)CN4CCCC4=O)c2c1C)CCCC3 | inactive | inactive | inactive | – | – | – |
| CCOc1ccc(-c2cc(NC(=O)c3c(F)cccc3F)c(C(=O)O)s2)cc1 | inactive | 12 µM (active) | inactive | – | – | – |
| Cc1cn2cc(CC(=O)N3CCC4(CC3)CN(Cc3ccc(-n5nccn5)cc3Cl)C4)nc2s1 | inactive | inactive | inactive | – | – | – |
| C=C(C)C1Cc2c(ccc3c2OCC(c2ccc(O)cc2O)C3)O1 (centres undefined) | inactive | inactive | inactive | – | – | – |
| C/C=C(\C)C(=O)OC1C2(O)CC3=C4CC(=O)OC(c5ccoc5)C4(C)CCC3C(C)(C2=O)C(C(OC(C)=O)C(=O)OC)C1(C)C (centres undefined) | inactive | inactive | inactive | – | – | – |
| C[C@@H]1O[C@@H](O[C@H]2[C@H](O[C@H]3[C@H](O[C@H]4CC[C@@]5(C)C(CC[C@]6(C)C5CC=C5[C@@H]7CC(C)(C)C[C@@H](O)[C@]7(C)CC[C@]56C)C4(C)C)O[C@H](C(=O)O)[C@@H](O)[C@@H]3O)O[C@H](C(=O)O)[C@H](O)[C@@H]2O)[C@H](O)[C@H](O)[C@H]1O (some centres undefined) | – | – | – | 56.2% [at 11.5 µM] | 0.805% [at 11.6 µM] | 11.1% [at 11.5 µM] |
